For 40 compounds, Potency results are on record in PubChem BioAssay (Tox21).

Values joined by “and” are separate entries in the source; they are usually repeats but may differ in a detail not shown here. Identical values can stand only once. Records with an inconclusive call do not appear. Where a call stands in place of a potency, no number is given. Some compounds were tested as several samples or in several runs, with calls that do not always agree. Active and inactive are the calls of the source. The call rests on the fitted dose curve; in most records, active means well fitted cell-killing curve with a large enough effect in the repeat runs; inconclusive means weak or mixed curves, or effect the other way; inactive means flat fitted curve, though single readings scatter.
Potency means the concentration at half of the fitted maximal effect.

The assay can be described thus: qHTS assay to identify small molecule antagonists of the androgen receptor (AR) signaling pathway using the MDA cell line in the presence of 0.5 nM R1881 - cell viability counter screen (AID 1259242). Further: nearly all actives have a fitted effect of over 45% in size. The following applies: MDA-kb2 viability, CellTiter-Fluor protease fluorescence, 16 h; series mostly up to 92.4 µM. From the text:
U.S. Tox21 Program National Center for Advancing Translational Sciences [NCATS] NIH Chemical Genomics Center [NCGC] U.S. Environmental Protection Agency [EPA] National Institutes of Environmental Health Sciences [NIEHS] National Toxicology Program [NTP] U.S. Food and Drug Administration [FDA] Tox21 Assay Overview: Androgen receptor (AR) is an important member of the nuclear receptor family. Its signaling plays a critical role in AR-dependent prostate cancer and other androgen related diseases. Considerable attention has been given in the past decades to develop methods to study and screen for the environmental chemicals that have the potential to interfere with metabolic homeostasis, reproduction, developmental and behavioral functions. Therefore AR binding assay for screening androgen antagonists can be used to identify potential endocrine disruptors. MDA-kb2 cells (from ATCC, deposited by Wilson et al.) were used to screen for AR inhibitors against Tox21 compound libraries. These cells are human breast carcinoma cells that were stably transfected with a luciferase reporter gene under control of the MMTV promoter that contains response elements for both androgen receptor (AR) and glucocorticoid receptor (GR). The current screening for identification of AR inhibitors against Tox21 libraries used lower concentration of (0.5 nM) R1881 as a stimulator. The cytotoxicity of the Tox21 compound libraries against MDA-kb2 cell line was tested by measuring live-cell protease activity using CellTiter-Fluor assay in the same wells.
Tox21 Assay Protocol Summary: MDA-kb2 cells (cells cultured without CO2) were dispensed at 3,000 cells/well in 4 uL of culture medium into white wall/solid-bottom 1536-well plates (Corning Life Sciences, Corning, NY) using a Multidrop Combi (ThermoFisher Scientific, Waltham, MA) dispenser. After the assay plates were incubated at a 37C and 0% CO2 for 5 hr, 23 nL of compounds dissolved in DMSO, positive controls or DMSO only was transferred to the assay plate by a Pintool station (Kalypsys, San Diego, CA). The transfer of compounds was followed by the addition of 1 uL of 0.5 nM (final concentration) agonist (R1881)/culture medium using a Flying Reagent Dispenser (FRD, Aurora Discovery, San Diego, CA). The plates were incubated at 37C and 0% CO2 for 16 hr. For cytotoxicity assay, 1 uL of CellTiter-Fluor reagent (Promega Corporation, Madison, WI) was added to each well using the FRD and after 30 min incubation at 37C and 0% CO2, The fluorescence intensity was measured using ViewLux plate reader (PerkinElmer, Shelton, CT).
For `CCN(CC)N=O`, the Potency entry is “inactive”. As for `CCCCN(CCCC)N=O`, the Potency result is “inactive”.

With `O=C1C=CC(=O)C=C1`, the Potency entry is “inactive”. In the case of `CNC(=O)N(C)c1nnc(C(C)(C)C)s1` it was “inactive”; in that of `Cc1cc(C)cc(C)c1`, “inactive”; in that of `C[C@]12CCC(=O)C(O)=C1CC[C@@H]1[C@@H]2CC[C@]2(C)C(=O)CC[C@@H]12`, “inactive”. The same measure for `N#Cc1cc(Br)c(O)c(Br)c1`: “inactive”; for `C=CCN(CC=C)C(=O)C(Cl)Cl`: “inactive”; for `CCOc1cc(C=O)ccc1O`: “inactive”. Regarding `Cc1cccc(N)c1N`, the Potency result was “inactive”. In the case of `CCCCC(CC)COC(=O)c1ccc(C(=O)OCC(CC)CCCC)c(C(=O)OCC(CC)CCCC)c1` (stereo not given), the Potency result is “inactive”.

Take `O=[N+]([O-])c1ccc(O)c([N+](=O)[O-])c1`: the Potency was 24.4 µM (active) and 27.3 µM (active). `CCCCCCCCOC(=O)c1ccccc1C(=O)OCCCCCCCC`: the Potency entry was “inactive”. In the case of `CC(C)(C)c1ccccc1O`, the Potency entry is “inactive”.

Consider `Cc1cc(Cl)ccc1OCCCC(=O)O`, for which the Potency entry was “inactive”. For the compound `C#C[C@]1(O)CC[C@H]2[C@@H]3CCC4=CC(=O)CC[C@]4(C)[C@H]3CC[C@@]21C`, the Potency result is “inactive”. As for `CCC(=O)O[C@H]1CC[C@H]2[C@@H]3CCC4=CC(=O)CC[C@]4(C)[C@H]3CC[C@]12C`, the Potency entry was “inactive”. In the case of `CCN(N=O)C(N)=O` it was “inactive”; in that of `CCN(CC)C(=O)/C(Cl)=C(\C)OP(=O)(OC)OC`, “inactive”; in that of `c1ccc(P(c2ccccc2)c2ccccc2)cc1`, “inactive”. The same measure for `CCOc1cc(Oc2ccc(C(F)(F)F)cc2Cl)ccc1[N+](=O)[O-]`: “inactive”; for `N#CC(Br)Br`: “inactive”; for `CCCCCCCCCCCOC(=O)c1ccccc1C(=O)OCCCCCCCCCCC`: “inactive”. `Cc1ccc(N)c(N)c1`: the Potency entry is “inactive”. The same measure for `CCCCCCOC(=O)c1ccccc1C(=O)OCCCCCC`: “inactive”. For the compound `CCCCC(CC)COC(=O)Cl` (stereo not given), the Potency entry was “inactive”. On to `CCCCCCCCC(=O)NCc1ccc(O)c(OC)c1`, for which the Potency entry is “inactive”. Take `COP(=S)(OC)Oc1cc(Cl)c(Cl)cc1Cl`: the Potency entry was “inactive”. Regarding `C=CC(=O)OCCO`, the Potency entry was “inactive”.

For `COC(=O)c1sccc1S(=O)(=O)NC(=O)Nc1nc(C)nc(OC)n1`, the Potency entry was “inactive”. For `CCc1cccc(CC)c1N(COC)C(=O)CCl`, the Potency result was “inactive”.

In the case of `CCOCN(C(=O)CCl)c1c(C)cccc1CC`, the Potency result is “inactive”. `CC(C)N(C(=O)SCC(Cl)=C(Cl)Cl)C(C)C`: the Potency result was “inactive”. With `C=CCc1ccc2c(c1)OCO2`, the Potency entry was “inactive”. As for `Clc1nc(Cl)nc(Cl)n1`, the Potency result was “inactive”. With `Oc1cc(Cl)c(Cl)cc1Cl`, the Potency result was “inactive”.

For `CC(O)CCO` (stereo not given), the Potency entry was “inactive”. `c1nc[nH]n1`: the Potency entry is “inactive”. Regarding `CC(C)C(=O)OCC(C)(C)C(OC(=O)C(C)C)C(C)C` (stereo not given), the Potency result was “inactive”. Take `CCC(C)c1cc([N+](=O)[O-])cc([N+](=O)[O-])c1O` (stereo not given): the Potency entry was “inactive and 15.4 µM (active)”.
